{"source": "PubChem BioAssay (EPA / NIEHS)", "note": "Activity calls are given as the source filed them. The calls were made as follows: active = hit-call score of the fitted dose curve at least 0.9, where 1 is the maximum; inactive = score below 0.9.", "data": [{"read-out": "Phosphatase and tensin (PTEN), PTEN (gene 5728)", "assay": "LTEA_HepaRG_PTEN: Life Technologies and Expression Analysis (LTEA) Assay for Phosphatase and tensin (PTEN) using HepaRG (AID 2283523)", "conditions": "mRNA level, 48 h; actives raise or lower the signal", "how_it_was_run": "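HepaRG, 48 h exposure, 8-pt half-log series from 100 uM top, 0.5% DMSO vehicle, duplicates. Readout: Fluidigm qRT-PCR of PTEN transcript; housekeeping normalization (ACTB, GAPDH, POLR2A). Gain or loss fitted relative to DMSO baseline.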", "values": [{"smiles": "CC1=CC(=O)CC(C)(C)C1", "outcome": "inactive"}, {"smiles": "CC(C)CCO", "outcome": "inactive"}, {"smiles": "O=C(O)CCN(C1(C(=O)NO)CCCC1)S(=O)(=O)c1ccc(Oc2ccc(F)cc2)cc1", "outcome": "inactive"}, {"smiles": "COC(=O)c1ccccc1O", "outcome": "inactive"}, {"smiles": "CC(=O)OCCC(C)C", "outcome": "inactive"}, {"smiles": "Clc1nc(Cl)c(Cl)c(Cl)c1Cl", "outcome": "inactive"}, {"smiles": "Cc1ccc(S(=O)(=O)O)cc1C", "outcome": "inactive"}, {"smiles": "CCOCCOCCOCCO", "outcome": "inactive"}, {"smiles": "COC(=O)c1c(Cl)c(Cl)c(C(=O)OC)c(Cl)c1Cl", "outcome": "inactive"}, {"smiles": "CC1(C)C(=O)N(Br)C(=O)N1Br", "outcome": "inactive"}, {"smiles": "COC(=O)CC(=O)OC", "outcome": "inactive"}, {"smiles": "CC[C@H]1CC[C@H](NCc2cc3c(cc2OC)[C@H]2C[C@H]2C(=O)N3C)[C@H](c2ccccc2)N1", "outcome": "inactive"}, {"smiles": "CC(O)CN(CCN(CC(C)O)CC(C)O)CC(C)O", "note": "(configuration not stated)", "outcome": "inactive"}, {"smiles": "O=C1CCC(N2C(=O)c3ccccc3C2=O)C(=O)N1", "note": "(configuration not stated)", "outcome": "inactive"}, {"smiles": "O=P(OC(CCl)CCl)(OC(CCl)CCl)OC(CCl)CCl", "outcome": "inactive"}, {"smiles": "COc1cccc(-c2ccc(/C=C\\CN3CCCCCC3)cc2Cl)c1", "outcome": "inactive"}, {"smiles": "O=C1CCCCCN1", "outcome": "inactive"}, {"smiles": "CCOCCO", "outcome": "inactive"}, {"smiles": "CCN(C(=O)c1cc(C)cc(OC[C@H](C)Nc2ccncc2)c1)C(C)C", "outcome": "inactive"}, {"smiles": "CCCCC(CC)COC(=O)c1ccc(C(=O)OCC(CC)CCCC)cc1", "note": "(configuration not stated)", "outcome": "inactive"}, {"smiles": "CNS(=O)(=O)c1cc(C(=O)N2CCC(CCN3C4CCC3CC(n3c(C)nc5ccccc53)C4)(c3cccc(F)c3)CC2)c(Cl)cc1F", "note": "(configuration not stated)", "outcome": "inactive"}, {"smiles": "CCCCCCc1ccc(O)cc1O", "outcome": "inactive"}, {"smiles": "COCCOCCOCCOC", "outcome": "inactive"}, {"smiles": "CC[C@H](C)C(=O)O[C@H]1C[C@@H](C)C=C2C=C[C@H](C)[C@H](CC[C@@H]3C[C@@H](O)CC(=O)O3)[C@H]21", "outcome": "inactive"}, {"smiles": "C=CC(=C)CCC=C(C)C", "outcome": "inactive"}, {"smiles": "C1=CCCC=CCCC=CCC1", "outcome": "inactive"}, {"smiles": "CC(C)=CCCC(C)=CC=O", "outcome": "inactive"}, {"smiles": "Cn1cnc([N+](=O)[O-])c1Sc1ncnc2nc[nH]c12", "outcome": "inactive"}, {"smiles": "CC(C)CC(C)(O)C#CC(C)(O)CC(C)C", "note": "(configuration not stated)", "outcome": "inactive"}]}, {"read-out": "solute carrier (SLC22A1), SLC22A1 (gene 6580)", "assay": "LTEA_HepaRG_SLC22A1: Life Technologies and Expression Analysis (LTEA) Assay for solute carrier (SLC22A1) using HepaRG (AID 2283524);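 as to AC50: differentiated human HepaRG liver cells in serum-free induction medium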", "conditions": "mRNA level, 48 h; actives raise or lower the signal", "how_it_was_run": "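qRT-PCR readout (TaqMan, Fluidigm arrays) of SLC22A1 transcript, normalized to three housekeeping genes; bidirectional curve fit relative to 0.5% DMSO vehicle. Differentiated human HepaRG cells, 48 h chemical exposure, top concentration 100 uM, half-log steps, eight points.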", "values": [{"smiles": "CC1=CC(=O)CC(C)(C)C1", "outcome": "inactive"}, {"smiles": "CC(C)CCO", "outcome": "inactive"}, {"smiles": "O=C(O)CCN(C1(C(=O)NO)CCCC1)S(=O)(=O)c1ccc(Oc2ccc(F)cc2)cc1", "outcome": "inactive"}, {"smiles": "COC(=O)c1ccccc1O", "outcome": "inactive"}, {"smiles": "CC(=O)OCCC(C)C", "outcome": "inactive"}, {"smiles": "Clc1nc(Cl)c(Cl)c(Cl)c1Cl", "outcome": "inactive"}, {"smiles": "Cc1ccc(S(=O)(=O)O)cc1C", "outcome": "inactive"}, {"smiles": "CCOCCOCCOCCO", "outcome": "inactive"}, {"smiles": "COC(=O)c1c(Cl)c(Cl)c(C(=O)OC)c(Cl)c1Cl", "outcome": "inactive"}, {"smiles": "CC1(C)C(=O)N(Br)C(=O)N1Br", "outcome": "inactive"}, {"smiles": "COC(=O)CC(=O)OC", "outcome": "inactive"}, {"smiles": "CC[C@H]1CC[C@H](NCc2cc3c(cc2OC)[C@H]2C[C@H]2C(=O)N3C)[C@H](c2ccccc2)N1", "outcome": "inactive"}, {"smiles": "CC(O)CN(CCN(CC(C)O)CC(C)O)CC(C)O", "note": "(configuration not stated)", "outcome": "inactive"}, {"smiles": "O=C1CCC(N2C(=O)c3ccccc3C2=O)C(=O)N1", "note": "(configuration not stated)", "outcome": "inactive"}, {"smiles": "O=P(OC(CCl)CCl)(OC(CCl)CCl)OC(CCl)CCl", "AC50": "75.2 µM (active)"}, {"smiles": "COc1cccc(-c2ccc(/C=C\\CN3CCCCCC3)cc2Cl)c1", "AC50": "74.4 µM (active)"}, {"smiles": "O=C1CCCCCN1", "outcome": "inactive"}, {"smiles": "CCOCCO", "outcome": "inactive"}, {"smiles": "CCN(C(=O)c1cc(C)cc(OC[C@H](C)Nc2ccncc2)c1)C(C)C", "AC50": "33.8 µM (active)"}, {"smiles": "CCCCC(CC)COC(=O)c1ccc(C(=O)OCC(CC)CCCC)cc1", "note": "(configuration not stated)", "outcome": "inactive"}, {"smiles": "CNS(=O)(=O)c1cc(C(=O)N2CCC(CCN3C4CCC3CC(n3c(C)nc5ccccc53)C4)(c3cccc(F)c3)CC2)c(Cl)cc1F", "note": "(configuration not stated)", "AC50": "18.8 µM (active)"}, {"smiles": "CCCCCCc1ccc(O)cc1O", "outcome": "inactive"}, {"smiles": "COCCOCCOCCOC", "outcome": "inactive"}, {"smiles": "CC[C@H](C)C(=O)O[C@H]1C[C@@H](C)C=C2C=C[C@H](C)[C@H](CC[C@@H]3C[C@@H](O)CC(=O)O3)[C@H]21", "outcome": "inactive"}, {"smiles": "C=CC(=C)CCC=C(C)C", "outcome": "inactive"}, {"smiles": "C1=CCCC=CCCC=CCC1", "outcome": "inactive"}, {"smiles": "CC(C)=CCCC(C)=CC=O", "outcome": "inactive"}, {"smiles": "Cn1cnc([N+](=O)[O-])c1Sc1ncnc2nc[nH]c12", "AC50": "16.1 µM (active)"}, {"smiles": "CC(C)CC(C)(O)C#CC(C)(O)CC(C)C", "note": "(configuration not stated)", "outcome": "inactive"}]}, {"read-out": "Pyruvate Dehydrogenase Kinase 4 (PDK4), PDK4 (gene 5166)", "assay": "LTEA_HepaRG_PDK4: Life Technologies and Expression Analysis (LTEA) Assay for Pyruvate Dehydrogenase Kinase 4 (PDK4) using HepaRG (AID 2283525)", "conditions": "mRNA level, 48 h; actives raise or lower the signal", "how_it_was_run": "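HepaRG (human liver line), 48 h chemical exposure, 8-pt half-log CRC top 100 uM, 0.5% DMSO vehicle, duplicates. Readout: TaqMan qRT-PCR of PDK4 mRNA, housekeeping-normalized; gain/loss fit relative to DMSO baseline.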", "values": [{"smiles": "CC1=CC(=O)CC(C)(C)C1", "outcome": "inactive"}, {"smiles": "CC(C)CCO", "outcome": "inactive"}, {"smiles": "O=C(O)CCN(C1(C(=O)NO)CCCC1)S(=O)(=O)c1ccc(Oc2ccc(F)cc2)cc1", "outcome": "inactive"}, {"smiles": "COC(=O)c1ccccc1O", "outcome": "inactive"}, {"smiles": "CC(=O)OCCC(C)C", "outcome": "inactive"}, {"smiles": "Clc1nc(Cl)c(Cl)c(Cl)c1Cl", "outcome": "inactive"}, {"smiles": "Cc1ccc(S(=O)(=O)O)cc1C", "outcome": "inactive"}, {"smiles": "CCOCCOCCOCCO", "outcome": "inactive"}, {"smiles": "COC(=O)c1c(Cl)c(Cl)c(C(=O)OC)c(Cl)c1Cl", "outcome": "inactive"}, {"smiles": "CC1(C)C(=O)N(Br)C(=O)N1Br", "outcome": "inactive"}, {"smiles": "COC(=O)CC(=O)OC", "outcome": "inactive"}, {"smiles": "CC[C@H]1CC[C@H](NCc2cc3c(cc2OC)[C@H]2C[C@H]2C(=O)N3C)[C@H](c2ccccc2)N1", "outcome": "inactive"}, {"smiles": "CC(O)CN(CCN(CC(C)O)CC(C)O)CC(C)O", "note": "(configuration not stated)", "outcome": "inactive"}, {"smiles": "O=C1CCC(N2C(=O)c3ccccc3C2=O)C(=O)N1", "note": "(configuration not stated)", "outcome": "inactive"}, {"smiles": "O=P(OC(CCl)CCl)(OC(CCl)CCl)OC(CCl)CCl", "outcome": "inactive"}, {"smiles": "COc1cccc(-c2ccc(/C=C\\CN3CCCCCC3)cc2Cl)c1", "AC50": "74.1 µM (active)"}, {"smiles": "O=C1CCCCCN1", "outcome": "inactive"}, {"smiles": "CCOCCO", "outcome": "inactive"}, {"smiles": "CCN(C(=O)c1cc(C)cc(OC[C@H](C)Nc2ccncc2)c1)C(C)C", "AC50": "53.7 µM (active)"}, {"smiles": "CCCCC(CC)COC(=O)c1ccc(C(=O)OCC(CC)CCCC)cc1", "note": "(configuration not stated)", "outcome": "inactive"}, {"smiles": "CNS(=O)(=O)c1cc(C(=O)N2CCC(CCN3C4CCC3CC(n3c(C)nc5ccccc53)C4)(c3cccc(F)c3)CC2)c(Cl)cc1F", "note": "(configuration not stated)", "AC50": "28.9 µM (active)"}, {"smiles": "CCCCCCc1ccc(O)cc1O", "AC50": "66.4 µM (active)"}, {"smiles": "COCCOCCOCCOC", "outcome": "inactive"}, {"smiles": "CC[C@H](C)C(=O)O[C@H]1C[C@@H](C)C=C2C=C[C@H](C)[C@H](CC[C@@H]3C[C@@H](O)CC(=O)O3)[C@H]21", "AC50": "16.9 µM (active)"}, {"smiles": "C=CC(=C)CCC=C(C)C", "outcome": "inactive"}, {"smiles": "C1=CCCC=CCCC=CCC1", "outcome": "inactive"}, {"smiles": "CC(C)=CCCC(C)=CC=O", "outcome": "inactive"}, {"smiles": "Cn1cnc([N+](=O)[O-])c1Sc1ncnc2nc[nH]c12", "AC50": "6.61 µM (active)"}, {"smiles": "CC(C)CC(C)(O)C#CC(C)(O)CC(C)C", "note": "(configuration not stated)", "outcome": "inactive"}]}]}
